Results taken from PubChem BioAssay (Tox21).
Records with an inconclusive call do not appear. Activity calls are given as the source filed them. Unless noted, calls follow the shape of the dose curve; as a rule, active = well fitted curve in the direction sought with a large enough effect in the repeat runs; inconclusive = weak or mixed curves; inactive = no such curve, though single readings can be large; an effect the other way counts as inactive or inconclusive.

Columns and labels:
[1] = qHTS assay to identify small molecule agonists of the vitamin D receptor (VDR) signaling pathway - cell viability counter screen (AID 743224); also: series mostly up to about 63 µM; nearly all actives have a fitted effect of over 50% in size
Outline: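 Counter screen for cytotoxicity: VDR-bla cells at 2,000 cells/well, 16 h compound exposure, then CellTiter-Glo luminescence after the beta-lactamase measurement.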

[2] = qHTS assay to identify small molecule agonists of the NFkB signaling pathway (AID 1159509; active = well fitted curve in the direction sought with a large enough effect in the signal ratio in the repeat runs, not every such curve was filed as active; the % refers to the signal ratio; also: series mostly up to about 61 µM)
Outline: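 Beta-lactamase reporter assay run in quantitative high-throughput format on an NF-kB-responsive ME-180 line, with 5 hr compound treatment and a FRET-based blue/green fluorescence readout.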

[3] = qHTS assay to identify small molecule agonists of the NFkB signaling pathway - cell viability counter screen (AID 1159515; calls by dose curve; also: series mostly up to about 61 µM; nearly all actives have a fitted effect of over 55% in size)
Outline: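 Counter screen run alongside the NFkB-bla agonist assay: ME-180 reporter cells exposed to compounds for 5 hr, then lysed with CellTiter-Glo in the same wells. Luminescence, read after 30 min, reflects viable cells.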

[4] = qHTS assay to identify small molecule agonists of the endoplasmic reticulum stress response signaling pathway (AID 1159516; active = well fitted activation curve with a large enough effect in the signal ratio in the repeat runs, not every such curve was filed as active; the % refers to the signal ratio)
Outline: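 For this screen, HeLa cells stably carrying beta-lactamase under the ER stress response element received test compounds, positive controls or DMSO for 5 hr at 37 C; B/G FRET substrate was then added and dual-wavelength emission recorded.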

[5] = qHTS assay to identify small molecule agonists of the endoplasmic reticulum stress response signaling pathway - cell viability counter screen (AID 1159517; calls by dose curve; also: series mostly up to about 61 µM; nearly all actives have a fitted effect of over 50% in size)
Outline: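 After overnight attachment, ESRE-bla HeLa cells were treated with Tox21 library compounds for 5 hr. CellTiter-Glo luminescence, read 30 min post-addition at room temperature, reported viability.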

[6] = qHTS assay to identify small molecule antagonists of the retinoid-related orphan receptor gamma (ROR-gamma) signaling pathway - cell viability counter screen (AID 1159520); also: nearly all actives have a fitted effect of over 50% in size
Outline: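 Cytotoxicity was read from cellular ATP (CellTiter-Glo luminescence) after 16 hr at 37 C with 1 uM doxycycline induction. The inducer was added 2 hr after compound transfer to Tet-on ROR gamma CHO cells.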

[7] = molecular target: Nuclear receptor ROR-gamma (Homo sapiens) (UniProt P51449); test: qHTS assay to identify small molecule antagonists of the retinoid-related orphan receptor gamma (ROR-gamma) signaling pathway (AID 1159521; also: nearly all actives have a fitted effect of over 50% in size; also: potency is read from the fitted curve at half-maximal effect)
Outline: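 Inducible-expression reporter assay: doxycycline (1 uM final) switched on RORγ in CHO cells bearing a ROR response element-luciferase construct, with test compounds present from 2 h beforehand. Decreased luminescence after 16 h defined antagonist activity.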

[8] = qHTS assay to identify small molecule agonists of the AP-1 signaling pathway - cell viability counter screen (AID 1159525; calls by dose curve; also: nearly all actives have a fitted effect of over 55% in size)
Outline: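 Intracellular ATP by Cell Titer Glo luminescence (30 min, RT) in the same ME-180 AP-1-bla wells after the 5 h compound exposure at 37 °C. Normalised to tetra n-octyl ammonium bromide and DMSO controls.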

[9] = qHTS assay to identify small molecule agonists of the AP-1 signaling pathway (AID 1159526; calls by dose curve)
[10] = qHTS assay to identify small molecule agonists of the RXR signaling pathway - cell viability counter screen (AID 1159529)
Outline: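 Counter screen: CellTiter-Glo luminescence. Cells: RXR-alpha-UAS-bla HEK 293T. Medium: 2% charcoal-stripped FBS. Treatment: 16 h, 37 C. Reagent incubation: 30 min, RT.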

[11] = qHTS assay to identify small molecule antagonists of the retinoid acid receptor (RAR) signaling pathway - cell viability counter screen (AID 1159551); also: nearly all actives have a fitted effect of over 35% in size
Outline: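 Measured by luminescent ATP detection, viability reflects C3RL4 cells treated 6 h at 37 C with test chemicals in the presence of 1 uM (final) retinol.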

[12] = qHTS assay to identify small molecule antagonists of the vitamin D receptor (VDR) signaling pathway - cell viability counter screen (AID 743225); also: nearly all actives have a fitted effect of over 50% in size
Outline: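 Same-well multiplex: following 16 h treatment of HEK 293T cells carrying a UAS-driven beta-lactamase reporter with compound and agonist (3 nM final), and a 2 h FRET substrate step, CellTiter-Glo was added and luminescence read after 30 min.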

[13] = qHTS assay to identify small molecule antagonists of the retinoic acid receptor (RAR) signaling pathway (AID 1159552; also: nearly all actives have a fitted effect of over 50% in size)
Outline: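 Antagonism of retinol-induced RARE reporter activity was measured in C3RL4 cells. Exposure to compounds and 1 uM final retinol lasted 6 hr at 37 C, with luminescence as endpoint.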

[14] = qHTS assay to identify small molecule agonists of the retinoic acid receptor (RAR) signaling pathway (AID 1159553)
Outline: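 6 hr compound exposure (DMSO vehicle) of overnight-plated C3RL4 RARE-luc cells at 37 C; luminescence quantified after 30 min RT with luciferase reagent.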

[15] = molecular target: Retinoic acid receptor RXR-alpha (Homo sapiens) (UniProt P19793); test: qHTS assay to identify small molecule agonists of the RXR signaling pathway (AID 1159527; calls by dose curve; also: nearly all actives have a fitted effect of over 35% in size)
Retinoic acid receptor RXR-alpha (Homo sapiens), sequence (P19793 whole entry, looked up): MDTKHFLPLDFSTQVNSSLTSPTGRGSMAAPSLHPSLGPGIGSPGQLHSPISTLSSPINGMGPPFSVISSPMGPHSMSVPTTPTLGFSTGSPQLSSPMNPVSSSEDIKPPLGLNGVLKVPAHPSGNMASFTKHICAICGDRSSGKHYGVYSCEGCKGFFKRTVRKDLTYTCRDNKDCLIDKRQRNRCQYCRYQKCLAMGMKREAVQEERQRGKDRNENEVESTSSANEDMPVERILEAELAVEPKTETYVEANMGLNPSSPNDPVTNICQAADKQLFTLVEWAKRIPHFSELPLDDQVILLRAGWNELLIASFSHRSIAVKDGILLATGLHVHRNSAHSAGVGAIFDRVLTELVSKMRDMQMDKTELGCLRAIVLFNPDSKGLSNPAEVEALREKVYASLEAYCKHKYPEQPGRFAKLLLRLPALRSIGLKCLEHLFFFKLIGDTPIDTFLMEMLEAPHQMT
Outline: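 Compounds in DMSO were added to RXR-alpha-UAS-bla HEK 293T cells kept in 2% charcoal-stripped serum, and incubated 16 hr at 37 C with 5% CO2. Reporter signal came from a 2 hr B/G FRET substrate step.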

[16] = qHTS assay to identify small molecule antagonists of the estrogen related receptor (ERR) signaling pathway - cell viability counter screen (AID 1224818); also: series mostly up to about 46 µM
Outline: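 Compounds dissolved in DMSO were applied to ERR cells seeded at 2,000 per well 6 h earlier. Cell viability followed 17.5 h later via 30-min CellTiter-Fluor fluorescence.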

[17] = qHTS assay to identify small molecule antagonists of the estrogen related receptor signaling pathway with the pleiotropic PPARgamma coactivator (PGC) cell viability counter screen (AID 1224822; also: series mostly up to about 46 µM)
Outline: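 Counter screen for cell viability: PGC/ERR cells, 6 h pre-incubation after plating, 17.5 h compound exposure at 37 C, fluorescence from CellTiter-Fluor after 30 min.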

Measured: Potency

COc1cc(OC)nc(Sc2cccc(Cl)c2C(=O)O)n1
not listed: [12] | [13] | [14] | [15] | [16] | [17]
inactive: all other assays above

OCCSCSCCO
not listed: [12] | [13] | [14] | [15] | [16] | [17]
inactive: all other assays above

CN1C[C@@H](NS(=O)(=O)N(C)C)C[C@@H]2c3cccc4c3c(cn4C)C[C@H]21
not listed: [13] | [14] | [15] | [16] | [17]
inactive: all other assays above

CC(N)=S
not listed: [12] | [13] | [14] | [15] | [16] | [17]
inactive: all other assays above

O=CNC(N1CCN(C(NC=O)C(Cl)(Cl)Cl)CC1)C(Cl)(Cl)Cl (stereo unspecified)
not listed: [12] | [13] | [14] | [15] | [16] | [17]
inactive: all other assays above

CCOP(=S)(OCC)Oc1cc(-c2ccccc2)on1
not listed: [14] | [15] | [16] | [17]
inactive: all other assays above

CC1=NNC(=O)N(/N=C/c2cccnc2)C1
not listed: [14] | [15] | [16] | [17]
inactive: all other assays above

CC1CCCCC1NC(=O)Nc1ccccc1 (stereo unspecified)
not listed: [14] | [15] | [16] | [17]
inactive: all other assays above

O=C(Nc1ccccc1)N(Cc1ccc(Cl)cc1)C1CCCC1
active: [7] 61.1 µM
not listed: [1] | [13] | [15] | [16] | [17]
inactive: all other assays above

O=C(Nc1ccccc1)c1ccccc1I
not listed: [14] | [15] | [16] | [17]
inactive: all other assays above

Nc1cnn(-c2ccccc2)c(=O)c1Cl
not listed: [12] | [13] | [14] | [15] | [16] | [17]
inactive: all other assays above

CCCSP(=O)(OCC)Oc1ccc(Br)cc1Cl (stereo unspecified)
not listed: [1] | [15] | [16] | [17]
inactive: all other assays above

CCC(Cl)[N+](=O)[O-] (stereo unspecified)
not listed: [13] | [14] | [15] | [16] | [17]
inactive: all other assays above

C[N+](=O)[O-]
not listed: [1] | [13] | [14] | [15] | [16] | [17]
inactive: all other assays above

N#CCCC#N
not listed: [13] | [14] | [15] | [16] | [17]
inactive: all other assays above

CC(C)COP(=O)(OCC(C)C)OCC(C)C
not listed: [13] | [14] | [15] | [16] | [17]
inactive: all other assays above

CC1(C)C(=O)NC(=O)NC1=O
not listed: [13] | [14] | [15] | [16] | [17]
inactive: all other assays above

COc1cc(OC)nc(NC(=O)NS(=O)(=O)c2ncccc2C(=O)N(C)C)n1
not listed: [13] | [14] | [15] | [16] | [17]
inactive: all other assays above

CC(Oc1ccc(Oc2ncc(C(F)(F)F)cc2Cl)cc1)C(=O)O (stereo unspecified)
active: [7] 27.3 µM
not listed: [10] | [15] | [16] | [17]
inactive: all other assays above

CC(CCc1ccccc1)NC(C)C(O)c1ccc(O)cc1 (stereo unspecified)
not listed: [1] | [9] | [13] | [14]
inactive: all other assays above
